# Assay outcomes as filed in PubChem.
# EP2 mod = EP2 receptor modulators, cAMP readout, primary screen, cell-based, HTRF cAMP, PGE2 stimulation; AID 940, 2007; 260,000 compounds, 0.83% hits; EP2-expressing cells, cAMP HTRF FRET, PGE2 co-stimulation; induction, % at 25 µM;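 active = compounds whose cAMP rise, as percent of the full-agonist control response, exceeds 60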;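 note: rat C6 glioma line stably carrying human EP2 under a CMV promoter; the protocol text gives 20 µM as final concentration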
# CHT allo act = CHT positive allosteric modulators, primary screen, cell-based, membrane potential dye, choline EC20 | High affinity choline transporter 1 (Homo sapiens), Q9GZV3 | CHT-expressing cells; stronger effect = higher value; LV-AA mutant CHT in HEK293 cells | 310,000 compounds, 0.49% hits | B-score at 10 µM;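 active = initial fluorescence not abnormally high and integrated response B-score, plate-corrected, over 3 SD above library mean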
# Target sequence (Q9GZV3 whole entry, looked up): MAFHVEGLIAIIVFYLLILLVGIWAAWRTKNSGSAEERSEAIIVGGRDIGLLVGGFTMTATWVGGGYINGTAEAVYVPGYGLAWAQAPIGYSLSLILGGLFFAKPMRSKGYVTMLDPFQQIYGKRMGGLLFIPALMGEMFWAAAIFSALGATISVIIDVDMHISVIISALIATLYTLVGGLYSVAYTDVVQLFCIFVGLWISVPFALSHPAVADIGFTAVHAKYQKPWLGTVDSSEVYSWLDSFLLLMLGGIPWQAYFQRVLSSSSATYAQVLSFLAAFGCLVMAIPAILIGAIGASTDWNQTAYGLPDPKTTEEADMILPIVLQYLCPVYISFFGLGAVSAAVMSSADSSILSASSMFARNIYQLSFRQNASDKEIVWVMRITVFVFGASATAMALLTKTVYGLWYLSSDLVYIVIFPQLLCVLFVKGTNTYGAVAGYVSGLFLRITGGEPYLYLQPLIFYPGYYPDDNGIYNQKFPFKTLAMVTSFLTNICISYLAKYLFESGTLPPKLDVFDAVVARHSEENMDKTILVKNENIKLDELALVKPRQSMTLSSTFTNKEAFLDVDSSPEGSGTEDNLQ
# CHT block = inhibitors of human choline transporter CHT; AID 488975, 2010; CHT-expressing cells, membrane potential dye, choline response; stronger effect = lower value; B-score at 10 µM; 310,000 compounds, 0.86% hits; High affinity choline transporter 1 (Homo sapiens), Q9GZV3;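 active = B-score over 3 SD under the library average, and starting fluorescence ratio not unusually high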;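 note: choline stimulus applied at its EC90 after an EC20 pre-addition; B-score computed on integrated fluorescence ratio after choline addition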
# EP2 antag = human EP2 receptor antagonists, primary screen, TR-FRET cAMP, C6 glioma cells; Prostaglandin E2 receptor EP2 subtype (Homo sapiens), P43116; C6 glioma cells expressing human EP2; cells stimulated with saturating PGE2; inhibition, % at 25 µM; 260,000 compounds, 0.52% hits; AID 1422, 2008;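 active = percent inhibition above 40 after rounding to a whole number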;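 note: rat C6 glioma host cells with rolipram phosphodiesterase inhibitor present; the protocol text gives 20 µM as final concentration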
# CHT activ conf = CHT activators, confirmation, cell-based, membrane potential dye, duplicate. CHT-expressing cells, membrane potential dye fluorescence (FDSS); % of choline EC20–EC90 response window; HEK293 expressing CHT LV-AA mutant; choline added at its EC20. activation, % at 10 µM. shares compounds with CHT allo act. AID 504833, 2011. 2,500 compounds, 91% hits;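 active = primary screen active, with duplicate mean activation above negative control mean plus 3 SD, cut at about 11% in these data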
# HEK293 MP dye = membrane potential response in parental HEK293 cells, counter-screen for CHT activator project, cell-based, membrane potential dye | shares compounds with CHT allo act | membrane potential dye fluorescence (FDSS); measured after EC20 choline addition | ratio readout change at 10 µM, hits read low | 2,500 compounds, 62% hits | AID 623908, 2012;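 active = duplicate-averaged ratio beyond 3 SD from buffer wells, up or down, though filed actives are nearly all decreases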
# Numbers stand for hits; i = inactive; nt = no result given. In the library only some 2.1% were active in any assay of this set; here they are far more common.
SMILES,EP2 mod,CHT allo act,CHT block,EP2 antag,CHT activ conf,HEK293 MP dye
Oc1ccccc1C1=Nc2ccccc2N=C(c2cccs2)C1,i,i,i,i,nt,nt
COc1cccc(C(=O)NNC(=O)Cc2ccc(Cl)cc2)c1,i,i,i,i,nt,nt
CCCc1cc(=O)oc2c(C)c(OCC(=O)NCCCn3ccnc3)ccc12,nt,i,i,nt,44,-44
CCCN(CC(=O)Nc1cc(Cl)cc(Cl)c1)CC(=O)Nc1ccc(F)c(F)c1F,i,i,i,i,nt,nt
CC(C)NC(=O)c1ccccc1NS(=O)(=O)c1cccs1,i,nt,nt,i,nt,nt
CCN(CC)c1ccc(-c2nc3cnccc3n2C)cc1,i,10,i,i,33,-49
Cc1cc(NCCN(C)C)n2nc(-c3cccs3)cc2n1,i,10,i,i,47,-89
Cc1cc(OCC(=O)NCCN2CCOCC2)c2c(C)c(C)c(=O)oc2c1,nt,i,i,nt,56,-54
Cc1cc(N2CCOCC2)nc(N2CCOCC2)n1,i,i,i,i,76,-40
CC1(C)Cc2c(C#N)c(OCC(=O)c3ccc(Cl)cc3)nc(-c3ccco3)c2CO1,i,13,i,i,i,i
Cc1cccc2cc3c(nc12)OC(C)C(=O)N(Cc1ccc2c(c1)OCO2)C3 (stereo unspecified),i,nt,nt,i,nt,nt
N#Cc1sc2nc(-c3ccccc3)cc(-c3ccco3)c2c1N,i,i,i,i,nt,nt
Cc1ccccc1OCc1n(CC(=O)OC2CC(C)CCC2C(C)C)c2ccccc2[n+]1C (stereo unspecified),i,i,i,i,14,i
CCN1CCN(C(=O)c2cc(-c3cccnc3)nc3ccc(Br)cc23)CC1,i,6.6,i,i,54,-44
CN1/C(=C\C=[N+](C)c2ccccc2)C(C)(C)c2ccccc21,i,8.08,i,i,74.6,-23.5
COc1ccc2c(c1OC)C(=O)N1c3ccccc3C(=O)N(c3ccc(F)cc3)C21 (stereo unspecified),i,i,i,i,nt,nt
COC(=O)c1cccc(S(=O)(=O)N(CCCO)Cc2cc3cc(C)ccc3[nH]c2=O)c1,i,nt,nt,i,nt,nt
Cc1ccc(S(=O)(=O)N2CCCC(C(=O)NC3CC4CCC3C4)C2)cc1 (stereo unspecified),i,nt,nt,i,nt,nt
Cc1cc(C[n+]2cc(Br)ccc2N)c2ncccc2c1,i,8.47,i,i,49.3,-43.9
O=C1CCC(C(=O)N(Cc2cccs2)C2(C(=O)NC3CCCCC3)CCCCC2)N1 (stereo unspecified),i,7,i,i,31,i
COC(=O)N/N=C\c1c(C)[nH]n(-c2ccccc2)c1=O,i,i,i,i,nt,nt
O=C(CNC(=O)c1cccs1)OCc1ccccc1Cl,i,nt,nt,i,nt,nt
Cc1c(OC(C)C(=O)NC2CC(C)(C)NC(C)(C)C2)ccc2c3c(c(=O)oc12)CCC3 (stereo unspecified),nt,6.7,i,nt,43,-52
COc1ccc(Cl)cc1C(Nc1cccnc1)c1ccc2cccnc2c1O (stereo unspecified),i,i,i,i,19,i
CC(=O)Nc1ccc(NC(=O)C2CC(=O)N(c3ccccc3C)C2)cc1 (stereo unspecified),i,nt,nt,i,nt,nt
SMILES,EP2 mod,CHT allo act,CHT block,EP2 antag,CHT activ conf,HEK293 MP dye
CCOc1ccc(C2C(C(=O)OC(C)C)=C(C)NC3=C2C(=O)CC(C)(C)C3)cc1 (stereo unspecified),i,nt,nt,i,nt,nt
CCN1CCN(C(=S)Nc2ccc3nc(N4CCN(CC)CC4)cc(C)c3c2)CC1,i,i,i,i,27,-37
O=C1CCCCCCCCCC/C(=N\O)CCCO1,nt,i,i,nt,14,i
COc1ccc2nc(NC3=NCCC3)sc2c1,i,6.5,i,i,54.0,-44.9
CCOCCCNC(=O)C1CCN(c2nc3ccccc3n2C)CC1,i,nt,nt,nt,nt,nt
COc1ccc(-c2csc3nc(C)nc(N4CCCCC4)c23)cc1OC,i,i,i,i,26.7,i
COc1ccccc1NC(=O)c1ccc(-c2ccc(Br)cc2)o1,i,i,i,i,nt,nt
CCCCCCCCCCOC(=O)Cn1c(COc2ccccc2C)[n+](C)c2ccccc21,nt,14,i,nt,i,-46
COc1ccc(-c2nc3cccc(C)n3c2NCC2CCCO2)cc1O (stereo unspecified),i,i,i,i,54,-57
COc1ccc2c(c1)c1ncn(CCCN3CCOCC3)c(=O)c1n2C,i,i,i,i,44,-39
CC(NC(=O)COC(=O)Cc1ccsc1)c1ccccc1 (stereo unspecified),i,6.4,i,i,i,i
COc1cccc(OC)c1C(=O)Nc1nc2c(Cl)cccc2s1,i,nt,nt,i,nt,nt
CCOc1ccc2[nH]c(=O)c(CN(CC3CCCO3)C(=O)Nc3cccc(Cl)c3)cc2c1 (stereo unspecified),i,nt,nt,i,nt,nt
Cc1ccc(-c2nn(C)c(=O)c3ccccc23)cc1CN1CCCCC1,i,8.66,i,i,26.8,-52.2
CCc1nn(CC(=O)N(CC)CC)c(=O)c2cc3sccc3n12,i,nt,nt,nt,nt,nt
COc1cc(OC)c2ccc(=O)oc2c1C(CC(=O)N1CCN(c2ccccc2)CC1)c1ccc2c(c1)OCO2 (stereo unspecified),i,i,i,i,33,i
Cc1nnc(NCc2ccncc2)c2ccccc12,i,7.07,i,i,56.1,-46.4
CCOC1(OCC)C(c2ccc(Cl)cc2)C(C#N)(C#N)C1(OCC)OCC (stereo unspecified),i,i,i,nt,nt,nt
CCCCCCCC[n+]1cccc2c3ccccc3ccc21,i,6.8,i,i,19,-26
COCCOC(=O)C1=C(N)OC2=C(C(=O)CCC2)C1c1cccc(C(F)(F)F)c1 (stereo unspecified),i,nt,nt,i,nt,nt
Cc1cc(=O)oc2c3c(cc(OCC(=O)NCCCn4ccnc4)c12)OC(C)(C)CC3,nt,i,i,nt,24,-36
COc1ccc(OCC(=O)Nc2ccccc2N2CCN(S(C)(=O)=O)CC2)cc1,i,nt,nt,i,nt,nt
CCOC(=O)c1cnc2c(cnn2C)c1NCCCn1ccnc1,i,7.2,i,i,44,-81
CCn1cc(/C=C(\NC(=O)c2ccccc2Cl)C(=O)N2CCOCC2)c2ccccc21,nt,i,i,nt,nt,nt
Cc1ccccc1OCC(=O)Nc1sc(C(=O)N2CCCCC2)c(C)c1C#N,i,nt,nt,i,nt,nt
